The results in this text go back to PubChem BioAssay (EPA / NIEHS).

Calls of active or inactive are those of the source. How the source made its calls: active means hit-call score of the fitted dose curve at least 0.9, where 1 is the maximum; inactive means score below 0.9.

In general, AC50 refers to the concentration at which the activity in the assay is half-maximal.

A short description of one assay: CCTE_Padilla_ZF_Score.Spine: CCTE's 144 Hour Post-fertilization zebrafish Assay Score for Spine Malformation, Padilla Lab (AID 2284407). The method in brief: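 Wild-type zebrafish embryos, one per well in Hanks' solution, dosed at 6–8 hpf in sealed plates at 26C, 14:10 h light:dark; rinsed at 5 dpf. Two blinded assessors scored spinal defects by stereomicroscopy at 6 dpf; fitted versus DMSO.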
Take `CC(F)(F)CC(F)(F)F`: the call was inactive.
Consider `O=S(=O)(F)C(F)(F)C(F)(F)C(F)(F)C(F)(F)F`, for which the result was inactive.
`COC(F)(C(F)(F)C(F)(F)F)C(F)(C(F)(F)F)C(F)(F)F` (centres undefined): the molecule was classed as inactive.
In the case of `C=CCOC(F)(C(F)(F)F)C(F)(F)F`, the molecule was classed as inactive.

A short description of a further assay: CCTE_Padilla_ZF_Score.Swim_bladder: CCTE's 144 Hour Post-fertilization zebrafish Assay Score for Swim Bladder Malformation, Padilla Lab (AID 2284408). As for the experimental part:
CCTE_Padilla_ZF_Phenotype_Score is a whole embryo, multiplexed assay using zebrafish ova exposed for 144 hours post fertilization on a 96-well plate.CCTE_Padilla_ZF_Score.Swim_bladder is one of one assay component(s) measured or calculated from the CCTE_Padilla_ZF_Phenotype_Score assay. It is designed to make measurements of zebrafish development as detected with brightfield microscopy of developing zebrafish embryos.Data from the assay component CCTE_Padilla_ZF_Score.Swim_bladder was analyzed into 1 assay endpoints. This assay endpoint, CCTE_Padilla_ZF_Score.Swim_bladder, was analyzed in the positive analysis fitting direction relative to DMSO as the negative control and baseline of activity. Using a type of viability reporter, gain-of-signal activity can be used to understand changes in developmentals as they relate to the whole embryo. To generalize the intended target to other relatable targets, this assay endpoint is annotated to the zebrafish development intended target family, where the subfamily is swim bladder morphogenesis.
Zebrafish husbandry: Wild type adult zebrafish (Danio rerio; undefined outbred stock obtained from Aquatic Research Organisms, Hampton, NH, 03842) were housed in an AAALAC-approved animal facility at 28C with a 14:10 h light: dark cycle (lights on at 08:30 h). Adult fish (2-3 females per male; density = 15-20 adults per tank) were kept in one of several 9-liter (L) flow-through colony tanks (Aquaneering Inc., San Diego, CA). All adults in a colony tank were placed in a 2 L (static) breeding tank (Aquatic Habitats, Apopka, FL) one hour prior to light onset. Typically, adults from two to three colony tanks were mated on the same day. Two hours after light onset the adults were returned to the colony tank. All embryos were gathered from each breeder tank, pooled, and placed in a 28C water bath for 2 h, followed by two washes with 0.06% bleach (v/v) in 10% Hanks' Balanced Salt Solution (13.7 mM NaCl 0.54 mM KCl, 25 uM Na2HPO4, 130 uM CaCl2 100 um MgSO4 and 420 um NaHCO3,), hereafter referred to as Hanks' solution, for 5 min in order to remove any residual bacteria or fungi. Immediately following washing, the embryos were examined, and healthy embryos were separated from dead or unfertilized eggs and moved into fresh Hanks'. Chemical exposures: Zebrafish embryos were exposed in 96-well plates. Between 6- and 8-hours post fertilization (hpf), healthy embryos (with chorions) were transferred, one embryo per well, into 96 well (0.5 mL) microtiter plates (Cell Culture-Treated, Flat-Bottom Microplate 96 well [Corning Costar, Kennebunk, ME; Cat 09-761-145]) filled with 200 uL of Hanks' solution. A random number generator was used to assign the order in which the rows of embryos were plated in 96 well plates each week. […]
For the molecule `CC(F)(F)CC(F)(F)F`, the result was inactive.
Same read-out and setting: next, `O=S(=O)(F)C(F)(F)C(F)(F)C(F)(F)C(F)(F)F`: “inactive”.
Still for that read-out and setting: next, `COC(F)(C(F)(F)C(F)(F)F)C(F)(C(F)(F)F)C(F)(F)F` (centres undefined): “inactive”.
Still for that read-out and setting: next, `C=CCOC(F)(C(F)(F)F)C(F)(F)F`: “inactive”.

Another assay in a line: CCTE_Padilla_ZF_Score.Position: CCTE's 144 Hour Post-fertilization zebrafish Assay Score for Position, Padilla Lab (AID 2284409). In outline: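 Wild-type zebrafish embryos (with chorions) exposed singly from 6–8 hpf in sealed wells of Hanks' solution at 26C, rinsed at 5 dpf. At 6 dpf, blinded assessors scored abnormal water-column position by brightfield stereomicroscopy, relative to DMSO.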
As for `CC(F)(F)CC(F)(F)F`, the result was inactive.
On the same count and under the same terms, then `O=S(=O)(F)C(F)(F)C(F)(F)C(F)(F)C(F)(F)F`, with “inactive”; and `COC(F)(C(F)(F)C(F)(F)F)C(F)(C(F)(F)F)C(F)(F)F` (centres undefined), with “inactive”.
In the case of `C=CCOC(F)(C(F)(F)F)C(F)(F)F`, the result was inactive.

The nature of another assay: CCTE_Padilla_ZF_Score.Living: CCTE's 144 Hour Post-fertilization zebrafish Assay Score for Viability, Padilla Lab (AID 2284410).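 Further: larval death at 6 dpf judged by absent heartbeat or coagulation.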 The method in brief:
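Wild-type zebrafish embryos were exposed singly from 6–8 hpf in sealed wells of Hanks' solution at 26C, then rinsed at 5 dpf. At 6 dpf, blinded assessors scored mortality (no heartbeat or coagulation) by stereomicroscopy, fitted against DMSO.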
For `CC(F)(F)CC(F)(F)F`, the outcome was inactive.
Take `O=S(=O)(F)C(F)(F)C(F)(F)C(F)(F)C(F)(F)F`: the result was inactive.
Same read-out and setting: next, `COC(F)(C(F)(F)C(F)(F)F)C(F)(C(F)(F)F)C(F)(F)F` (centres undefined): “inactive”; `C=CCOC(F)(C(F)(F)F)C(F)(F)F`: “inactive”.

Another assay is described as follows: CCTE_Padilla_ZF_Score.General: CCTE's 144 Hour Post-fertilization zebrafish Assay Score for General Malformation, Padilla Lab (AID 2284411). The method in brief: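 Wild-type zebrafish embryos were plated singly at 6-8 hpf in 10% Hanks' and exposed in sealed wells at 26C until rinsed on 5 dpf. At 6 dpf two blinded assessors scored mortality, hatching and malformations by stereomicroscopy; gain-of-signal versus DMSO.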
For the molecule `CCN(CC)C(=O)C(Cl)=C(C)OP(=O)(OC)OC`, the outcome was inactive.
`CC(F)(F)CC(F)(F)F`: the call was inactive.
As for `Cc1ccccc1OP(=O)(Oc1ccccc1)Oc1ccccc1`, the AC50 was 2.78 µM (active).
Same read-out and setting: next, `O=S(=O)(c1ccc(Cl)cc1)c1cc(Cl)c(Cl)cc1Cl`: 27.5 µM (active).
For the molecule `CCOP(=O)(OCC)SCCSCC`, the call was inactive.
In the case of `CCCCCCCCCCCCN(C)C`, the outcome was inactive.
For the molecule `O=S(=O)(F)C(F)(F)C(F)(F)C(F)(F)C(F)(F)F`, the outcome was inactive.
For `OC(Cc1ccccc1Cl)(Cn1cncn1)C1(Cl)CC1` (centres undefined), the molecule was called inactive.
Same read-out and setting: next, `CC(C=O)Cc1ccc2c(c1)OCO2` (centres undefined): “inactive”.
On the same count and under the same terms, next, `Cc1cccc(OP(=O)(Oc2cccc(C)c2)Oc2cccc(C)c2)c1`: “inactive”.
In the case of `Cc1ccc2nc3sc(=O)sc3nc2c1`, the AC50 was 0.563 µM (active).
For `CCCCCCCCCCBr`, the call was inactive.
As for `COC(F)(C(F)(F)C(F)(F)F)C(F)(C(F)(F)F)C(F)(F)F` (centres undefined), the call was inactive.
Regarding `O=C1C=CC(=O)c2ccccc21`, the result was inactive.
As to `Nc1c(Oc2ccccc2)cc(O)c2c1C(=O)c1ccccc1C2=O`, the half-maximal activity concentration (AC50) was 14 µM (active).
Same read-out and setting: then `Oc1c(Br)cc(Br)cc1Br`, with 2.31 µM (active); and `CCOC(=O)C(SP(=S)(OC)OC)c1ccccc1` (centres undefined), with 8.89 µM (active).
In the case of `C=CCOC(F)(C(F)(F)F)C(F)(F)F`, the molecule was classed as inactive.
